Screens: PubChem BioAssay, several laboratories
APOBEC3A inh: APOBEC3A ssDNA deaminase inhibitors, primary screen, selectivity assay for APOBEC3G inhibitor project, biochemical, FAM/TAMRA oligo cleavage fluorescence; DNA dC->dU-editing enzyme APOBEC-3A (Homo sapiens), P31941; recombinant A3A, FAM/TAMRA ssDNA deamination fluorescence; inhibition, % at 20 µM; AID 493011, 2011; actives 0.41% (n = 330,000);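 active means at least 40% inhibition at 20 µM here, with at most 30% in a related deaminase screen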
APOBEC3G inh: APOBEC3G DNA deaminase inhibitors, primary screen, biochemical, fluorescence, single-stranded DNA substrate, uHTS. DNA dC->dU-editing enzyme APOBEC-3G (Homo sapiens), Q9HC16. actives 0.28% (n = 330,000). AID 493012, 2011. recombinant A3G, ssDNA deamination FAM/TAMRA fluorescence. inhibition, % at 20 µM;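 active means inhibition of at least 40% at 20 µM, with no more than 30% in the related APOBEC3A deaminase screen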
CR mimetic SO: reduction of superoxide in aged yeast, primary screen, HTS; S. cerevisiae aged cells, superoxide DHE fluorescence; active compounds read low; superoxide response (% of plate mean), % at 10 µM; actives 0.18% (n = 330,000); AID 2690, 2010;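 active means superoxide response under a set limit, about three screen SD below normal, cut at about 65% in these data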;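 further: yeast aged for seven days with compound at 30 °C before DHE staining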
CendR NRP1 mod: modulators of CendR peptide binding to NRP-1, primary screen, biochemical, fluorescence polarization, uHTS. FAM-RPARPAR peptide binding to NRP-1. inhibition, % at 25 µM. actives 0.85% (n = 360,000);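 active means inhibition or corrected inhibition above about 18%, plus a signal ratio from 0.5 to 1.5, limit read from the data, passing the limit was not always enough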
Target sequence (O14786 whole entry, looked up): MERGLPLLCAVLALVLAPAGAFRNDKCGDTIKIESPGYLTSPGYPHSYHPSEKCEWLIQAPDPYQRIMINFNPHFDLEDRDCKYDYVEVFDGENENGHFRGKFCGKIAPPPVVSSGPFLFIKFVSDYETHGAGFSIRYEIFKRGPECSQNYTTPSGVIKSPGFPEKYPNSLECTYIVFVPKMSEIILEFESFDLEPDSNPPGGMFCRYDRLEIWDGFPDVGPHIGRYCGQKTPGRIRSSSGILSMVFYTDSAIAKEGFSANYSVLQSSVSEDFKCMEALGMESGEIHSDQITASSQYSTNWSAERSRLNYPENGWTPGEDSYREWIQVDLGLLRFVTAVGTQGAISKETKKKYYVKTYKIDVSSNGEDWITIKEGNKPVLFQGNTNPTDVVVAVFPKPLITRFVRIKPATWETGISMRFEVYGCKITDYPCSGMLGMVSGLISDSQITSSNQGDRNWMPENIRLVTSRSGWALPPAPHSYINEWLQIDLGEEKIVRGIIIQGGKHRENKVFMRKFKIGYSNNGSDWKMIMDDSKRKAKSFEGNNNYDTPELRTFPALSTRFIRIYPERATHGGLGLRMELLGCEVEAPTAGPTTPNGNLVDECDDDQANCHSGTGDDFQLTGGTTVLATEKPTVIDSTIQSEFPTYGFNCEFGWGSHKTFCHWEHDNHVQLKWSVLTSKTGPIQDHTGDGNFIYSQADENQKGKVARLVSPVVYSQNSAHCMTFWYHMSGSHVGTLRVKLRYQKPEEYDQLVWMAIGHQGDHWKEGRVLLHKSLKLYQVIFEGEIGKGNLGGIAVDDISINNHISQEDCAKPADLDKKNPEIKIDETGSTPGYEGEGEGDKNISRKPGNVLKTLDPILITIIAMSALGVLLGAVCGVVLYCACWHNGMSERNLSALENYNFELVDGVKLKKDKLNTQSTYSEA
ALR H2O2 inh: inhibitors of human ALR sulfhydryl oxidase, primary screen, biochemical, H2O2 detection, HRP-luminol luminescence, single point; FAD-linked sulfhydryl oxidase ALR (Homo sapiens), P55789; purified ALR, DTT oxidation; inhibition, % (concentration not given with the values); actives 3.8% (n = 290,000); AID 485317, 2010;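 active means mean replicate inhibition above about 79%, with every replicate also reaching it, limit read from the data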
M18AAP inhibitor: PfM18AAP inhibitors, malaria aminopeptidase, primary screen, biochemical, QFRET, recombinant enzyme | H-Glu-NHMec fluorogenic cleavage | inhibition, % at 7.35 µM | M18 aspartyl aminopeptidase (Plasmodium falciparum 3D7) | actives 1.2% (n = 290,000);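 active means inhibition above the campaign mean inhibition over all tested compounds plus 3 SD, cut at about 28% in these data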
Large screens that a line does not name were inactive. Rows were chosen to be rich in hits. Some 5.2% of all compounds tested hit in one or more screens of this group.

COc1cc(O)c(C(CC(=O)N2CCCC2)c2ccc(N(C)C)cc2)c(OC)c1 (stereo not drawn)	ALR H2O2 inh 98 (no result: M18AAP inhibitor)
O=C(NCCN1CCCc2ccccc21)C1CCC(=O)N(CCc2ccccc2)C1 (stereo not drawn)	ALR H2O2 inh 86
NC(=O)COC(=O)c1cc(=O)[nH]c2ccc(S(=O)(=O)Nc3ccc(F)cc3)cc12	none
Nc1cc(N)nc(SCC(=O)c2ccccc2)n1	ALR H2O2 inh 99
COc1cc(/C=N/NC(=O)c2ccc(CSc3nncn3C)cc2)cc(OC)c1O	ALR H2O2 inh 100
CCN(CC)c1ccc(CNc2ccc3c(c2)ncn3CC)cc1	ALR H2O2 inh 98 (no result: CendR NRP1 mod)
CCCCn1nnnc1NCc1ccc(N(CC)CC)cc1	ALR H2O2 inh 99, M18AAP inhibitor 31
CCN(CC)CCCNC(=O)Cn1nc(-c2ccccc2)ccc1=O	none
CC(C)=NOCc1ccc(-c2cn([C@@H]3COC[C@H]3O)nn2)cc1	none (no result: APOBEC3A inh, APOBEC3G inh, CR mimetic SO, CendR NRP1 mod, ALR H2O2 inh)
COc1ccc(C(=O)NCCN2CCOCC2)c(OC)c1	none
COc1ccccc1NC(=O)/C(C#N)=C/c1cccnc1	none
COc1cc(C(=O)Nc2ccc(N(C)C)cc2)cc(OC)c1OC	ALR H2O2 inh 99.4
CCCCNC(=O)CC1N=C2c3ccccc3N=C(SCC(=O)Nc3ccc(OC)cc3)N2C1=O (stereo not drawn)	ALR H2O2 inh 96
Cc1ccc(NC(=O)N2CCCN(C(=O)OC(C)(C)C)CC2)cc1Cl	none
O=C1CCCCN1CCC(=O)N1CCCC(Nc2ccc(F)c(F)c2)C1 (stereo not drawn)	none
O=[N+]([O-])c1ccc2[nH]c3c(c2c1)CCCC3	ALR H2O2 inh 98
COc1cc(N)ccc1-c1cc2ccccc2oc1=O	none
CCCCNC(=O)CC1N=C2c3ccccc3N=C(SCC(=O)Nc3ccccc3OC)N2C1=O (stereo not drawn)	none
CCNc1ccc(S(=O)(=O)N(C)C)cc1NCC(=O)Nc1ccccc1F	ALR H2O2 inh 99
O=C(O)COc1ccccc1/C=C1\SC(=S)N(NC(=O)c2ccccc2O)C1=O	none (no result: M18AAP inhibitor)
COc1ccc(-c2c(C#N)c(N)nc(Sc3ccc(Cl)cc3)c2C#N)cc1	none
Cn1c(-c2ccc(Cl)cc2)cnc1NCc1cc2c(cc1[N+](=O)[O-])OCO2	none
Cn1c(-c2ccccc2)cnc1NCc1cccc([N+](=O)[O-])c1	none
COc1ccc(/C=N/NC(=O)CCc2c(C)n[nH]c2C)cc1O	ALR H2O2 inh 99
Cc1cc(C)n(CC(O)CN2c3ccccc3Sc3ccccc32)n1 (stereo not drawn)	ALR H2O2 inh 99.2
COCCn1c(SCC(=O)c2ccccc2)nc2c(c1=O)SCC2	ALR H2O2 inh 94
CCn1c(SCc2cccc(F)c2)nc2c(c1=O)SCC2	ALR H2O2 inh 97
C[C@H]1c2cccc(O)c2C(O)=C2C(=O)C3(O)C(O)=C(C(N)=O)C(=O)[C@@H](N(C)C)[C@@H]3[C@@H](O)[C@@H]21 (stereo partly drawn)	none (no result: M18AAP inhibitor)
CC(=O)Nc1ccc(NC(=O)CSc2ccc(C)cc2)cc1	none
O=C(C(F)C(F)(F)F)N1CCN(c2ccccc2)CC1 (stereo not drawn)	none
CCCOc1ccc(-c2csc(N)n2)cc1[N+](=O)[O-]	ALR H2O2 inh 98.5
COC(=O)[C@]1(C)N[C@H](c2ccc(-c3ccccc3)cc2)[C@@H]2C(=O)N(C)C(=O)[C@@H]21	none (no result: CR mimetic SO, M18AAP inhibitor)
O=C(CSc1nc2ccccc2[nH]1)N1c2ccccc2Sc2ccccc21	none (no result: ALR H2O2 inh)
CC(=O)Nc1ccc(S(=O)(=O)N[C@H](C(=O)O)C(C)C)cc1	none
Cc1cc(C)nc(Nc2nc(=O)c3ccccc3s2)n1	CendR NRP1 mod 21
CCOc1ccc(CCN2C(=S)N([C@@H](Cc3ccccc3)CN3CCC[C@@H]3CN3C(=S)NC[C@@H]3CC(C)C)C[C@@H]2Cc2ccccc2)cc1	none (no result: APOBEC3A inh, APOBEC3G inh, CR mimetic SO, ALR H2O2 inh, M18AAP inhibitor)
CCOC(=O)N1CCN(S(=O)(=O)c2ccc(C(=O)Nc3nnc(CC)o3)cc2)CC1	none
CCCCCn1c(=O)[nH]c2cc(C(=O)NCCCN3CCC(C)CC3)ccc2c1=O	CendR NRP1 mod 28
CNC(=O)NC(=O)Cn1nc2n(c1=O)-c1ccccc1SC2	none
COC(=O)CNc1nc(-c2ccccc2F)nc2ccccc12	none
Cc1cc(SCC(=O)c2ccccc2)nc(C)n1	CendR NRP1 mod 26
